# An excerpt weighted towards active compounds, which were near 18% of everything screened.
# DT40 TDP1 CPT: growth inhibition of DT40 Tdp1-/-;hTDP1 cells with camptothecin (screen for TDP1 inhibitors). chicken DT40 Tdp1-/-;hTDP1 cells + 20 nM CPT, ATP luminescence, 48 h. Potency, µM (top dose mostly 46.2 µM), without a hit: top-dose activity change, negative = growth inhibition, most hits filed as inhibitors. actives 12% (n = 420,000); also: nearly all actives have a fitted effect of over 55% in size
#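 Chicken DT40 Tdp1-/- cells stably complemented with human TDP1 were seeded at 400 cells/well in medium containing 20 nM camptothecin, exposed to pin-transferred compounds, and grown at 37 °C for at least 48 hr. Viability was read as ATP luminescence.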
# TDP1 inh: blocks human tyrosyl-DNA phosphodiesterase 1; Q9NUW8; recombinant TDP1, AlphaScreen DNA substrate cleavage; Potency, µM (series often up to 130 µM), for the others: at the highest dose activity change, negative = inhibition, actives largely listed as inhibitors; actives 0.28% (n = 350,000); also: nearly all actives have a fitted effect of over 40% in size
#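 AlphaScreen read-out: signal falls as enzyme removes the 3' tyrosine-FITC from a 5'-biotinylated DNA oligo (15 nM, 5 min, RT). Enzyme was E. coli-made recombinant Tdp1 at 1 nM, exposed to compound for 15 min beforehand; beads 10 ug/ml, 10 min.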
# DT40 TDP1 no CPT: qHTS for Inhibitors of human tyrosyl-DNA phosphodiesterase 1 (TDP1): qHTS in cells in absence of CPT. DT40 Tdp1-/- hTDP1 cells, no CPT, ATP luminescence, 48 h. Potency, µM (doses to about 46.2 µM), for the others: at the highest dose activity change, negative = growth inhibition, hits mostly inhibitors. actives 15% (n = 420,000). AID 686978, 2013; also: nearly all actives have a fitted effect of over 55% in size
#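 Growth kinetics read by CellTiter-Glo luminescence after ≥48 hr at 37 °C. Cells: DT40 Tdp1-/- stably carrying human TDP1, 400 per well, compound exposure in the absence of CPT (DMSO vehicle).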
# GCN5L2 inh: inhibitors of human GCN5L2 histone acetyltransferase; actives 0.21% (n = 390,000); Q92830; GCN5L2 HAT assay, ThioGlo1 CoA-SH fluorescence; Potency, µM (series often up to 58.9 µM), without a hit: at the top dose activity change, negative = inhibition, hits mostly inhibitors
#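 Free CoA generated was detected with ThioGlo1 (50uM) fluorescence at Ex340nm/Em540nm, read immediately and after 20 min at room temperature. Enzyme, 20 nM in HEPES pH 7.5 buffer, saw compounds 15 min before adding 75uM H3(1-25) peptide and 70uM acetyl-CoA.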
# PLK1 PBD inh: blocks phosphopeptide binding to human PLK1 polo-box domain; Plk1 PBD binding of FITC phosphopeptide, fluorescence polarization; Potency, µM, inactives show max response, negative = inhibition, usual class: inhibitors; actives 2.8% (n = 360,000); P53350; also: series mostly up to about 57 µM; nearly all actives have a fitted effect of over 65% in size
# VDR inhibitor: blocks the human vitamin D receptor; P11473; VDR-SRC2-3 peptide fluorescence polarization, 2 h; Potency, µM, inactives show max response, negative = inhibition, usual class: inhibitors; actives 0.93% (n = 400,000)
#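 Fluorescence polarization assay of small-molecule disruption of VDR binding to coregulator peptide SRC2-3. Compounds and controls pin-transferred, then read after 2 h incubation at ambient room temperature.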
# Starred values were filed as active, the others as inactive; ? = inconclusive; · = no result given; [ ] = remark or other dose. Calls follow the shape of the dose curve; as a rule, active = well fitted curve in the direction sought with a large enough effect; inconclusive = small, poorly fitted or top-dose-only effect, or another doubt; inactive = no such curve, though single readings can be large; an effect the other way counts as inactive or inconclusive. % is scaled to controls: 0 for no effect and ±100 for the full control effect; potency is read from the fitted curve at half-maximal effect.
SMILES,DT40 TDP1 CPT,TDP1 inh,DT40 TDP1 no CPT,GCN5L2 inh,PLK1 PBD inh,VDR inhibitor
O=S1(=O)N[C@H](Cc2ccccc2)COc2cc(N3CC[C@H](O)C3)ccc21,?,·,?,·,-5.9%,·
CCOC(=O)CSc1nc(-c2ccccc2)ns1,?,0.0%,?,-5.8%,3.36µM*,?
Cc1ccc(-c2nnc(N3CCN(C(=O)CN4CCOCC4)CC3)c3ccccc23)cc1,-27.4%,1.1%,16.4µM*,-3.6%,-6.5%,-4.2%
CCCCCSc1nnc2c(n1)[nH]c1c(C)cccc12,9.2µM*,·,2.91µM*,0.3%,·,-15.8%
CCOC(=O)c1cc(S(=O)(=O)NCc2ccc(C)cc2)[nH]n1,?,5.3%,-16.3%,-2.1%,·,8.1%
Cc1cc(C(=O)NCC2CCC3(CCN(Cc4cc(F)ccc4F)CC3)O2)n(C)n1 (stereo not drawn),-12.3%[9.04 µM],·,?,·,·,·
CN(/N=C/c1ccc(O)cc1O)c1nc(-c2ccccc2)cc(-c2ccccc2)n1,20.6µM*,4.2%,11.6µM*,-0.6%,-2.2%,-15.7%
CC(=O)N1c2ccc(S(=O)(=O)NCC3CCC(C(=O)Nc4ccc(C)cc4)CC3)cc2CC1C (stereo not drawn),?,0.0%,?,-4.3%,·,12.2%
O=c1c2cc(N3CCOCC3)ccc2[nH]c(=S)n1Cc1ccco1,?,-5.5%,20.6µM*,?,?,79.4µM*
CCCc1cc(=O)oc2c(C)c3c(cc12)CN(CCc1ccc(Cl)cc1)CO3,6.51µM*,7.4%,14.6µM*,-13.2%,·,7.7%
Cn1c(=S)c2[nH]c(SCC3CCCO3)nc2n(C)c1=O (stereo not drawn),1.3µM*,·,1.16µM*,·,-19.0%,?
Cc1cc(C)c(C)c(OCCNCc2ccccc2)c1,?,6.2%,?,-17.8%,-1.0%,2.7%
CCCC(=O)N(c1ccc2oc(-c3ccccc3)c(C(=O)OCC)c2c1)S(=O)(=O)c1ccc(C)cc1,?,-2.2%[12.3 µM],5.8µM*,-10.9%,·,-18.1%
COc1cc(C(=O)OCC(=O)NC2CCCCC2)cc(OC)c1OC,-19.1%,0.6%,-29.5%,-0.5%,1.0%,-4.3%
COc1ccc(/C=C2\Sc3ccc(C(=O)N4CCCC4)cc3N(C)C2=O)cc1OC,6.6%,8.1%,?,-6.5%,?,13.4%
Oc1ccc(C[C@@H](CN2CCCC2CN2C(=S)NC[C@@H]2Cc2ccccc2)N2C[C@H](Cc3ccccc3)N(CC3CCCCCC3)C2=S)cc1 (stereo partly drawn),?,·,?,·,-6.6%,·
CC(=O)C1C(c2ccc(Cl)cc2)c2c(noc2C)CC1(C)O (stereo not drawn),3.8%,·,8.8%,0.2%,-1.5%,-12.4%
Cc1cc(C)cc(NC(=O)N2CCC(CN3CCc4ccccc4C3)CC2)c1,?,0.0%,13µM*,1.1%,·,15.4%
Cc1cccc(NC(=O)CN(C)C(C)C(=O)Nc2ccc(S(=O)(=O)N3CCCC3)cc2)c1C (stereo not drawn),?,4.9%,?,-2.9%,-8.0%,0.9%
O=C(/C=C/c1ccc2c(c1)OCO2)c1ccc(F)cc1,?,-1.3%,?,-10.5%,-6.3%,?
O=c1c(N2CCc3ccccc3C2)csc2ccc(Br)cc12,23.1µM*,6.5%,?,-9.0%,·,21.2%
Cc1cc2ccccc2n2c(SCC(=O)Nc3cccc(C(F)(F)F)c3)nnc12,?,·,?,-2.0%,·,-16.4%
